± gives the standard deviation.
Tested on: MILI (PIWIL2) piRISC loaded with L1MC piRNA (26 nt)
Assay: pre-steady-state target cleavage rate (min^-1); guide: L1MC piRNA 5'p-UAACUAAAUACUAUGCAAGCUGUAGG; MIWI and MILI are mouse PIWI proteins and EfPiwi is from a freshwater sponge; tags in brackets are library labels; higher = faster piRNA-guided slicing of the target
Conditions: auxiliary factor: 500 nM mouse GTSF1
Summary of the method: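 Three pooled Cleave-'n-Seq trials supplied the data, with k3 capped at 0.0001 min^-1. In each, […] transcribed, DNA-blocked target RNA library and 1 nM active affinity-purified piRISC with one synthetic guide reacted in HEPES–potassium acetate buffer at 33 °C for 0–8 or 0–960 min, with or without 500 nM GTSF1 partner protein. Uncleaved targets were sequenced and normalised to depth and to weakly complementary targets. A burst-and-steady-state fit provided the pre-steady-state cleavage rate.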
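Note: 1 nM active piRISC with 0.1 nM target library at 33 °C single turnover.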

| Sequence | pre-steady-state target cleavage rate |
| --- | --- |
| UCCUGGAUCAGCUUGCAUUGUAUUUACUUA | 0.146 ± 0.027 |
| UCCUGGAUGUCGUUGCAUAGUAUCUAGUUA | 0.11 ± 0.019 |
| UCCUGGAUGUCGUUGACAUAGUAUUUAGUUA | 0.0142 ± 0.0054 |
| UCCUGGUACUCCUUGCAUAGUAUUUAGUAA | 0.131 ± 0.032 |
| UCCUGGAUCAGCUUGCAUAGUAAAAAGUUA | 0.102 ± 0.019 |
| UCCUGCUACAGCUUGCAUAGUUUUUACUUA | 0.0291 ± 0.0063 |
| UCCUGGAACACCUUGCAUAGUUUUUAGUUA | 0.0237 ± 0.0067 |
| UCCUGGAUCUGCUUGCAUAGAAUUUAGUUA | 0.0261 ± 0.0069 |
| UCCUGGAUGUGCUAGCAUAGUAUUUACUUA | 0.0865 ± 0.019 |
| UCCUGGAUCAGCUUGCAUAGAUUUUAGUAA | 0.0227 ± 0.0073 |
| UCCUGGAUGAGCAACCAUAGUAUUUAGUAA | 0.0492 ± 0.016 |
| UCCUGGAACAGCUUGCAUAGUAUAUACAAA | 0.0873 ± 0.03 |
| UCCUGGUACAGCUUGCUUAGUAUUUAGAUA | 0.122 ± 0.024 |
| UCCUGGAUGUGCUUGCAUAGUAUAAAGUAA | 0.0114 ± 0.0059 |
| UCCUGGUACAGCUAGCAUAGUAUUUACUUA | 0.0934 ± 0.023 |
| UCCUGGAUGUCGUUGCUUAGUAUUAAGUUA | 0.03 ± 0.0099 |

| Sequence | pre-steady-state target cleavage rate |
| --- | --- |
| UCCUGGAUCACGAUGCAUAGUAUUUAGAAA | 0.111 ± 0.017 |
| UCCUGGAUGUCCUUGCAAUGUAUUUAGUAA | 0.0086 ± 0.0045 |
| UCCUGGAUCAGGAAGCAUAGUAUUUACAAA | 0.00413 ± 0.0036 |
| UCCUGGAUGUCGUUGCAUAGAAUUUAGUUA | 0.00458 ± 0.0035 |
| UCCUGGAACAGGAUGCAUAGUAUUUUCAAA | 0.0202 ± 0.0076 |
| UCCUGGAUGUCGAAGCAUAGUAUUAAGUAA | 0.0172 ± 0.0065 |
| UCCUGGAUGUCGAUGCAUAGUAUUUAGAUA | 0.0384 ± 0.011 |
| UCCUGGUACAGCAUGCAUAGUAUUUACAAA | 0.127 ± 0.033 |
| UCCUGCUACAGGAUGCAUAGUAUUUACAAA | 0.0053 ± 0.0037 |
| UCCUGGUACAGCUUGCAUUAGUAUUUAGUUA | 0.017 ± 0.0074 |
| UCCUGGAUGUCGAUGGAUAGUAUUUUGUUA | 0.00767 ± 0.0043 |
| UCCUGGAUGUCCUUGGAAAGUAUUUAGUUA | 0.0226 ± 0.0071 |
| UCCUGGAUCAGCUUCGUUAGUAUUUAGUAA | 0.02 ± 0.0056 |
| UCCUGGUACAGCUUGCAUAGUAAAUUCAAA | 0.0147 ± 0.0074 |
| UCCUCCUACAGCUUCGAUAGUAUUUACAAA | 0.0556 ± 0.016 |

Same assay, conditions: auxiliary factor: none (no GTSF1)

| Sequence | pre-steady-state target cleavage rate |
| --- | --- |
| UCCUGGAUCAGCUUGCAAUCUAUUUACAAA | < 0.0001 |
| UCCUGGAUGUCGAUCCAUAGAAUUUAGUUA | < 0.0001 |
| UCCUGGAUGUCGAACGUAUCUAUAAAGUUA | < 0.0001 |
| UCCUGGAUGUCGAACGAUAGUAUUUAUGUUA | < 0.0001 |
| UCCUGGAUGUCGAACCAUAAUAUUUAGUUA | < 0.0001 |
| UCCUGGAUGUCCAACCAUAGUAUUUAGUAA | < 0.0001 |
| UCCUGGAUGUCGAACCAUUCUAUUUAGUUA | < 0.0001 |
| UCCUGGAUGUCGAACGUAUGUACUUUAGUUA | < 0.0001 |

— the supplement of paper PMC10338343
